Shown are actives, neighbours in structure and some others; about 4% of the full set was active somewhere.
Mtb bLac sens = beta-lactam sensitization of Mtb H37Rv. inhibition, % at 25 µM. M. tuberculosis H37Rv growth with meropenem, percent inhibition. AID 434955. actives 0.27% (n = 330,000); call rule not given here;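 further: growth measured after seven days incubation then overnight dye step; 0% = bacteria only wells and 100% = bacteria with antibiotic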
Mtb UGM inh = blocks M. tuberculosis UGM enzyme; P9WIQ1; purified UGM, fluorescence polarization probe displacement; inhibition, % at 10 µM; actives 0.06% (n = 320,000); AID 504406; in the data active means inhibition above about 10%, passing the limit was not always enough; inconclusive means no clear call, values can overlap the other calls
Rv3671c inh = inhibits the M. tuberculosis serine protease Rv3671c | P9WHR9 | inhibition, % at 5.96 µM | actives 0.048% (n = 320,000) | AID 2606; in the data active means inhibition above about 38%;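 further: extracellular domain of Rv3671c used as enzyme; 0% = enzyme with DMSO and 100% = no enzyme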
FBA Mtb inh = inhibitors of M. tuberculosis fructose-bisphosphate aldolase. P9WQA3. actives 2.3% (n = 360,000). purified M. tuberculosis FBA, fluorescence read-out. inhibition, % at 1 µM; in the data active means inhibition above about 27%;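 further: 0% = vehicle and 100% = reference inhibitor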
Target sequence (P9WQA3 whole entry, looked up): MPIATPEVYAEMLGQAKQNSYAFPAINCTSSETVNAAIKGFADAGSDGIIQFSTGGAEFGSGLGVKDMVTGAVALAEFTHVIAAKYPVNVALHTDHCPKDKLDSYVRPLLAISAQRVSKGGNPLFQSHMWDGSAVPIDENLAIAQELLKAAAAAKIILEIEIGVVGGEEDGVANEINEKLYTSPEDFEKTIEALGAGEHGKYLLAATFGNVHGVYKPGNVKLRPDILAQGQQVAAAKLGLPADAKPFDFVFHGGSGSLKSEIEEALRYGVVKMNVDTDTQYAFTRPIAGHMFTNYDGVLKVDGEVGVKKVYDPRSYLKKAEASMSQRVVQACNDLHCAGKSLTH
GDH-TPI counter = GDH-TPI coupled enzyme inhibition counter-screen | inhibition, % at 4.8 µM | GDH-TPI coupled enzyme counterscreen, NADH absorbance | actives 1.2% (n = 360,000) | AID 588335; in the data active means inhibition above about 30%;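 further: 0% = DMSO wells and 100% = wells lacking the enzyme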
RecA intein inh = inhibitors of M. tuberculosis RecA intein splicing; P9WHJ3; cell-free RecA intein splicing, fluorescence; inhibition, % (no concentration beside the values); actives 0.75% (n = 290,000); AID 2221; in the data active means inhibition above about 30%; inconclusive means no clear call, values can overlap the other calls;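 further: 0% = vehicle wells and 100% = reference inhibitor control wells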
An asterisk follows results filed as active; i = inactive; ? = inconclusive; . = no result shown; + = active, no number.

SMILES | Mtb bLac sens | Mtb UGM inh | Rv3671c inh | FBA Mtb inh | GDH-TPI counter | RecA intein inh
CCOC(=O)c1nn(-c2ccc(Cl)cc2)c2nc(-c3ccc(C)cc3)c(C#N)c(=O)n12 | 16 | 2 | -9 | 6 | 6 | -3
C/C(=N\NC(=O)c1ccc([N+](=O)[O-])cc1)c1cc2ccccc2oc1=O | 7 | -1 | -2 | -1 | 32* | 87*
Cc1ccc(C(=O)Nc2ccc([N+](=O)[O-])cn2)o1 | -1 | 0 | -3 | -5 | 40* | 4
CN1CCN(C(=O)c2cc3c(c(-c4cccc(-c5cc6ccccc6o5)c4)n2)[C@H](CCO)N(S(=O)C(C)(C)C)C3)CC1 (stereo partly specified) | . | . | . | 2 | . | .
Cn1c(=O)n(C)c2cc(/C=N/N=C3/NC(=O)C(CC(=O)O)S3)ccc21 (stereo unspecified) | 3 | 1 | -10 | -1 | 38* | -3
CCOC(=O)c1sc(NC(=O)CSc2ncn[nH]2)c(C#N)c1C | 95 | 0 | -11 | -1 | 31* | 0
CNc1ccc(/C=C\CCCO)cn1 | . | . | . | 115* | 23 | .
Cc1cc(Nc2cccc([N+](=O)[O-])c2)c2cccc(C)c2n1 | 4 | -1 | 3 | 0 | 16 | .
CONC(=O)c1ccc(-c2cccc3nccn23)cc1 | . | . | . | 3 | 4 | .
CC1=C(C(=O)N(C)C)CC(CC(=O)NCCc2ccccn2)C(=O)N1Cc1ccc(F)cc1 (stereo unspecified) | . | . | . | 1 | -5 | .
O=C(NCc1cccc(OC(F)(F)F)c1)C1CCC(=O)N(Cc2cccc(F)c2)C1 (stereo unspecified) | 8 | 1 | 3 | 0 | -1 | 2
COC(=O)C1=CN(c2cc(C)cc(C)c2)C=C(C(=O)OC)C1c1ccc(OC)c(O)c1 | 10 | 2 | -6 | 5 | 8 | -6
N#Cc1cnn2ccc(-c3ccc4c(c3)CCC4)nc12 | -2 | -1 | 11 | 141* | 13 | -2
C[N+](C)(C)C[C@H](O)CC(=O)[O-] | -5 | -1 | -7 | 3 | 12 | -1
COc1ccc(CN2CCC2(C)C(=O)NCCc2c[nH]c3ccccc23)c2ccccc12 (stereo unspecified) | . | . | . | 2 | 7 | .
Cc1ccc(NC(=O)CNC(=O)c2ccco2)cc1 | 0 | 3 | -2 | 3 | 9 | -1
CCN(Cc1ccccc1)c1ccc(/C=N/NS(=O)(=O)c2ccc(C)c([N+](=O)[O-])c2)cc1 | 2 | 1 | 1 | -4 | 32* | 4
Cc1cc(C)n2nc3nc4c(cc3c2n1)CCCC4 | 6 | 2 | 9 | + | 27 | -34
O=C(Cc1ccc(Br)cc1)N/N=C/c1ccc(-c2cccc(C(=O)O)c2)o1 | -1 | 0 | 3 | 7 | 62* | -1
CCOc1ccccc1C(=O)N/N=C/c1ccoc1 | -1 | 1 | . | -2 | -2 | -2
Cc1cc(N2CCOCC2)nc2ccc(NC(=O)CCC(=O)N3CCC(C)CC3)cc12 | ? | -1 | -6 | 54* | 0 | -3
Cc1ccc(NC(=O)COC(=O)/C=C/c2ccc(Br)o2)cc1S(=O)(=O)N(C)C | 63 | -3 | 3 | 5 | 17 | 1
Cc1c(OCC(=O)NC(Cc2ccc(Cl)cc2)C(=O)O)ccc2c3c(c(=O)oc12)CCC3 (stereo unspecified) | -11 | 1 | -6 | 6 | 7 | 0
O=C(O)CN1C(=O)/C(=C/c2ccccc2Cl)Oc2ccccc21 | -7 | 3 | -6 | 130* | 17 | -2
COc1ccc2cc(C(=O)C3CCCN(C(=O)c4cc(=O)n(C)c(=O)n4C)C3)ccc2c1 (stereo unspecified) | -4 | 2 | -1 | 125* | 12 | 2
SMILES | Mtb bLac sens | Mtb UGM inh | Rv3671c inh | FBA Mtb inh | GDH-TPI counter | RecA intein inh
CC(C)n1c(=O)c2ccccc2n1Cc1cn(CCc2c[nH]c3ccccc23)nn1 | . | . | . | 5 | . | .
CN1CCC(OC(c2ccccc2)c2ccccc2)CC1 | -3 | 0 | 7 | 0 | -3 | 1
CC(C)CNC(=O)C1(C)CCCN1C(=O)c1cccnc1Oc1ccccc1 (stereo unspecified) | . | . | . | -1 | -9 | .
CCCCNC(=O)C1CCN(S(=O)(=O)c2c(C)noc2/C=C\c2ccc(OC)cc2)CC1 | -1 | 2 | -7 | 6 | 19 | -3
COc1cccc(C2=NOC(C(=O)Nc3cc(C)on3)C2)c1 (stereo unspecified) | 2 | 2 | 11 | 4 | 8 | -1
COC(=O)c1cccc(N(CC(=O)NC2CCCCC2)C(=O)CNC(=O)c2cccs2)c1 | 1 | -2 | 2 | -1 | 0 | 0
COc1ccc(/C=C(/NC(=O)c2ccccc2)C(=O)N/N=C/c2ccc3c(c2)OCO3)cc1OC | . | . | . | -4 | 65* | .
CC(=O)OC[C@H]1O[C@@H](Oc2cc3ccc(=O)oc3cc2OC(C)=O)[C@H](OC(C)=O)[C@@H](OC(C)=O)[C@@H]1OC(C)=O | . | . | . | + | 11 | .
CC(Oc1cccnc1[N+](=O)[O-])C(=O)Nc1ccc(Cl)cn1 (stereo unspecified) | -7 | -2 | 3 | 3 | 0 | .
Cc1noc(C)c1NC(=O)Nc1ccc2c(c1)C(=O)N([C@H](C)CO)C[C@H](C)[C@@H](CN(C)S(=O)(=O)c1ccccc1)O2 | 4 | -4 | 0 | 1 | -7 | .
Cc1cccn2c(=O)c3cc(C(=O)NCc4ccco4)c(=N)n(C4CCCCC4)c3nc12 | -2 | -2 | 3 | 85* | 1 | -304
CCc1cccc2sc(N3CCN(C(=O)c4ccc([N+](=O)[O-])o4)CC3)nc12 | 100 | 0 | -7 | -2 | 6 | -2
COc1cc(/C=N/NC(=O)c2ccncc2)cc(OC)c1OC | 98 | 0 | 3 | 1 | 9 | 0
CC1C(=O)C(C)C(c2cc(Cl)ccc2O)NC1c1cc(Cl)ccc1O (stereo unspecified) | -1 | 2 | -22 | 2 | 7 | 50*
COc1cccc(-c2cc(=O)c3cc(NC(C)=O)ccc3[nH]2)c1 | -7 | 0 | -4 | 115* | 18 | -5
COc1ccc(-c2nn(C)c3sc(C(=O)NCc4ccco4)cc23)cc1OC | 21 | 0 | -99 | -1 | 9 | 3
C=C(C)Cn1c2ccc(NC(=O)CCc3cccc(Cl)c3)cc2c(=O)n1C | . | . | . | + | 5 | .
CN(C)c1oc(-c2ccccc2F)nc1C#N | 4 | 2 | 3 | + | 22 | 0
COC(=O)c1ccc2c(=O)n(CCCCCC(=O)NC(C)C)c(=O)[nH]c2c1 | -1 | 6 | -13 | 10 | 1 | -4
COc1ccc(/C=N/N(CCC(=O)NC(C)(C)C)C2=NS(=O)(=O)c3ccccc32)cc1 | 8 | -1 | 0 | 6 | 47* | -56
Cn1ncc(Cl)c1C(=O)NC1CCCC1 | -6 | 1 | -5 | -5 | -3 | -1
CC(C)NC(=S)N/N=C/c1c[nH]c2ccccc12 | 95 | 1 | -2 | 1 | 23 | 17
CCOC(=O)c1sc(N(Cc2ccccc2)C(=O)COC(=O)c2ccccc2O)nc1C | 8 | 1 | 6 | 0 | 0 | -2
Cn1c(NC(=O)c2ccccc2NC(=O)C(C)(C)C)nc2ccccc21 | 87 | -1 | 0 | 8 | 34* | 11
C=CCn1c(NC(=O)c2ccco2)nc2ccccc21 | 96 | 3 | 3 | 0 | 35* | .
COc1ccc(Nc2nc(NCCCN3CCOCC3)nc(N)c2[N+](=O)[O-])cc1 | -2 | 5 | 2 | -2 | 24 | .

Compound activity: PubChem, several laboratories
